# Reference: the supplement of paper PMC10681739
# Target: T1, ETS1 (UniProt P14921)
# T1 sequence: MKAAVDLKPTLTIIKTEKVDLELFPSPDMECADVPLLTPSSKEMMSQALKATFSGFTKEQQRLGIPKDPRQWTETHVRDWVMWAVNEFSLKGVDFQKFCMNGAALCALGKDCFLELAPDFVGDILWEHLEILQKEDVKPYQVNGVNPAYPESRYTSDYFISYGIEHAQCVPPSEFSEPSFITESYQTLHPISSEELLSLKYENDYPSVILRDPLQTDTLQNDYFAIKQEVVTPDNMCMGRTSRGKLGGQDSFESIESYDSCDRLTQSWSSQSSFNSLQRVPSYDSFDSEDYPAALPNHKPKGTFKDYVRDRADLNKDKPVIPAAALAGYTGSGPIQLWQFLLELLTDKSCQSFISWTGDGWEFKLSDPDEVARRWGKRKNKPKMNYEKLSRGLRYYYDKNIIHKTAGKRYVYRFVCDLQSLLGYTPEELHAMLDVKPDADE
# Test: ETS1 binding intensity (PBM fluorescence) in presence of RUNX1, normalised to ETS1-only experiment (arbitrary fluorescence units); higher = stronger binding
# Conditions: ETS1 concentration 1 nM; RUNX1 concentration 25 nM
row,Sequence,ETS1 binding intensity
1,GCCCAGGCAGGAAGCCAGGCGCCCACAGGTTGGCAG,1090
2,GCAGCATTTCCTGACTTCTTCGCCCCTGTGGTTGCA,480
3,CAGAAACATCCCTCCTGCCGCCGCTTTGTGGTACCA,526
4,GTTATTCTCCCCTTCCTGTGGTGTGTTTTGATGGTA,626
5,ACAGGAAATGTTAGAGGTTGAGTTAGCGGTTATGAG,3640
6,TGCCGGGCCCCGGATGTCACCGCAGCCGCCATCTTA,6730
7,CGAAACGCGTTCCCCGGAAACCGCGCCCGGCTCCGA,3230
8,CACCTAAAGCCATTGGGATGTGGTTTCTCTTTTTCA,894
9,CTCGCCCCATTTCCCGTAAATATCAGCCACAGACCA,464
10,GGATGAACAGGAAGCTAAAGTAAATACCACAGTGAC,3860
11,GCAACTGAACAGGAAACTAAAAAACCACAACACTTA,15600
12,AGCTGAGAGCCTGCCGGAAGCCACAGCTTCTTCTCG,5670
13,GATGCTTGTTCAGGATGCGGTTTCTTGCAGCAAGTT,2380
14,AACAACAGGATGCTCTCTAGTCTAACAGTGGTAACA,820
15,AGAAGCTGCAGTCCCGGAAGCGGTTTTAGGGGGCCG,10100
16,CCCCGCGGAACTCTGGCACAGTCAGCTGACCGCAGA,2000
17,GTGGTCGGGAGGGGAAGTGAGGCGGTTACCTCGGCG,689
18,CCTGTCCGGAAGTCCTGAGAGGGAATCGCCCGCAAA,5360
19,CTGCTGACCAAAACAGGATGTGGTCTACACAAAGTG,36600
20,AGGGTTACAATTTCCGTAAACCACAGAAGCAGCAGA,979

row,Sequence,ETS1 binding intensity
1,GCTGACCCGGAAGCGCTCGTGACCACCATCTCCGAC,2590
2,TGCATGCAACAGGAAGTGGGGTGTGGTTTGTTCTGG,39100
3,GATCCCCCTCCTCCATCCTGTGGCTTCGGGTTGCCG,420
4,GGCAGCAAGAAAGGAAATAGTGTGGTTGGGTGGAGA,1640
5,GAGTCGCTTCCGCTCCCGCCCCGCTCTGTGGCGTAG,1330
6,GCACTCGGATGTTGGCCGTAGTTGTGGTTATAGTTG,1090
7,TGGATGGCAAGCAACGGAAACCGCAAACAGGGCTGT,6230
8,GACTGGACAACTTCCTGGTGGAAAACCGCGACTCTT,2930
9,TGCCACCTGCTTCCTGCCTGTGTAGCCACAAGGGAC,960
10,AGCTTTCCTTTTCCGGTTGCGGCGCCGCGCGTTGAT,1820
11,ACAGAGAAGCTTCCTATTGTGGGATTCACCACCACC,705
12,GGTGGCAACATCCTGGGGAGGGGAACCCACAGGGGA,452
13,GGACGCCGCCGGAAGCGCGACCCGCACTCCCGGTAG,3500
14,GAGGGGAGGATGTCTGAGCTTTTAATTGTGGTTTCA,1050
15,AACGACAAACCGGAAGTATGGTTTGCCGCCTGAAGC,19500
16,CGGCCTCTTCCGGTCACCTGGCCCGTCGCGGTCCCG,1520
17,GGGTCCTTCCGGGTTTTGTGTCGAATCTGCGGCGGC,395
18,GCACACCGGAACTCACACCTGAAACCACAGAACCAA,4300
19,CCTGGGCAAGGCCGGATGCCTGTGGCTTCCAGGCTG,3350
20,GTTGGGAGGCGCACATCCGGCGGTTACCCGGTGCTT,3090
